Molecules are shown by their SMILES. Records with an inconclusive call do not appear. Active and inactive are the calls of the source. Calls come from the whole dose curve; as a rule, active = well fitted inhibition curve with a large enough effect; inconclusive = small, poorly fitted or top-dose-only effect; inactive = flat fitted curve, though single readings scatter. Square brackets hold non-standard residues; d marks the D form. Peptide text beside a SMILES is read from it. PhLac = O=C(O)[CH](O)Cc1ccccc1; NMeV = CN[CH](C(=O)O)C(C)C

The subject of the assay is CRL-7250. Description: qHTS assay to identify novel small-molecules to repurpose for Merkel cell carcinoma treatment (AID 1296009). Note: nearly all actives have a fitted effect of over 60% in size. To be noted: MCC and control cell lines, CellTiter-Glo viability, 72 h; series mostly up to 92 µM; activity change, negative = cytotoxicity: at the top concentration. The essentials:
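72 hr, 37 degree celsius; NPC 8-pt / MIPE 11-pt dose response; compound pinned in DMSO; CellTiter-Glo, 10 min RT, luminescence; normalized to no-cell and DMSO controls.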
(In general: Quantitative high-throughput screening tests each substance at several concentrations.)
In the case of `CC12CCC3c4ccc(O)cc4CCC3C1CCC2OC1OC(C(=O)O)C(O)C(O)C1O` (stereo not given), the outcome was inactive.

With `COC1C2=C(COC2=O)C2(C)CCCC(C)(CO)C2C1OC(=O)c1ccccc1` (stereo not given), the “outcome” value was “inactive [at 17.4 µM]”.

For the compound `O=C(Nc1ccc(-c2ccc(Cl)c(Cl)c2)cc1)C1=C(O)c2ccccc2S(=O)(=O)N1`, the compound was classed as inactive.

For the compound `CCOC(=O)c1ccc(NC2CCCCC2)c(N)c1`, the compound was called inactive.

Regarding `COC(=O)c1[nH]c(=O)c2ccccc2c1-c1ccc[nH]1`, the compound was called inactive.

Turning to `C[C@@H]1CC[C@]2(C(=O)O[C@@H]3O[C@H](CO)[C@@H](O)[C@H](O)[C@H]3O)CC[C@]3(C)C(=CCC4[C@@]5(C)C[C@@H](O)[C@H](O)[C@@](C)(C(=O)O[C@H]6[C@H](O)C[C@@]7(C)C(CC[C@]8(C)C7CC=C7[C@H]9[C@](C(=O)O[C@@H]%10O[C@H](CO)[C@@H](O)[C@H](O)[C@H]%10O)(CC[C@@H](C)[C@@]9(C)O)CC[C@]78C)[C@@]6(CO)C(=O)O)C5CC[C@]43C)[C@@H]2[C@]1(C)O` (stereo not given in full), the outcome is “inactive [at 9.27 µM]”.

For `Cc1cc(-c2ncc(-c3cccnc3)cc2/C=C/c2ccccc2)cnc1-c1cccnc1`, the compound was called inactive.

With `NC(=O)[C@H]1CCCCc2c1[nH]c1ccc(Cl)cc21`, the “outcome” value was “inactive [at 17.4 µM]”.

Consider `COc1cc(Nc2nc3c(s2)CCCC3c2ccccc2)ccc1-n1cnc(C)c1` (stereo not given), for which the outcome was “inactive [at 9.27 µM]”.

As for `CN(Cc1ccc(C(=O)O)cc1)c1ccc(OCc2c(-c3c(Cl)cccc3Cl)noc2C2CC2)nc1C(F)(F)F`, the outcome was inactive.

On to `Clc1ncoc1-c1c[nH]c2ccccc12`, for which the compound was classed as inactive.

On to `OC[C@H]1O[C@@H](OCCc2ccccc2)[C@H](O[C@@H]2OC[C@@H](O)[C@H](O)[C@H]2O)[C@@H](O)[C@@H]1O`, for which the “outcome” value was “inactive [at 17.4 µM]”.

Turning to `COc1c2c(c(C)c3c1C(=O)OC3)O[C@@]1(C)C[C@@H](O)[C@]34O[C@](OC)(CC[C@]3(C)[C@H]1C2)OC4(C)C`, the “outcome” value was “inactive [at 17.4 µM]”.

`CCCCCCCOc1cc2c(cc1/C(C)=C/c1ccc(C(=O)O)cc1)C(C)(C)CCS2(=O)=O`: the call was inactive.

In the case of `COc1cc([C@@H]2Oc3c(OC)cc(CCCO)cc3[C@@H]2CO[C@@H]2O[C@H](CO)[C@@H](O)[C@H](O)[C@H]2O)ccc1O`, the “outcome” value is “inactive [at 17.4 µM]”.

For the compound `Cc1cc(CO)c(O)c(C(=O)CC2CC(=O)NC(=O)C2)c1`, the outcome was inactive.

Take `COC(=O)c1c(CC=C(C)C)c(OC2OC(CO)C(O)C(O)C2O)c2ccccc2c1OC1OC(CO)C(O)C(O)C1O` (stereo not given): the “outcome” value is “inactive [at 17.4 µM]”.

For `C=C1CC[C@H]2[C@@H](/C=C(\C)C(=O)[C@@]3(OC(C)=O)C[C@H](C)[C@H](OC(C)=O)[C@@H]3[C@H]1OC(C)=O)C2(C)C`, the “outcome” value is “inactive [at 17.4 µM]”.

For the compound `Cc1cc(-c2nncc3c(C(C)(C)C)c(OCc4ncnn4C)nn23)no1`, the call was inactive.

Regarding `COc1cnc(-n2cnc(C)n2)c2[nH]cc(C(=O)C(=O)N3CCN(C(=O)c4ccccc4)CC3)c12`, the outcome was inactive.

On to `COc1ccc(C(=O)CC(=O)O)c2c1C=CC(C)(C)O2`, for which the outcome was inactive.

Consider `COc1cc(C(C)=O)c(OC)c2c1OC(C)(C)C=C2`, for which the compound was called inactive.

For the compound `COC1CCCC/C(C)=C/C2C=C(C)C(C)C3C(CC(C)C)NC(=O)C23C(=O)C1` (stereo not given), the “outcome” value was “inactive [at 17.4 µM]”.

For `C[C@@H]1CC[C@]2(C(=O)OC3OC(CO)C(O)C(O)C3O)CC[C@]3(C)C(=CCC4[C@@]5(C)CC[C@H](O)[C@](C)(C(=O)O)C5CC[C@]43C)C2[C@]1(C)O` (stereo not given in full), the “outcome” value is “inactive [at 17.4 µM]”.

In the case of `Cc1ccc(-c2c(-c3nn(C)c4ncnc(N5CCC(N6CCCCC6)C5)c34)cnn2C)cc1` (stereo not given), the result was inactive.

Consider `C[C@@H]1O[C@@H](O[C@H]2[C@@H]3C=CO[C@@H](O[C@@H]4O[C@H](CO)[C@@H](O)[C@H](O)[C@H]4O)[C@@H]3[C@@]3(CO)O[C@@H]23)[C@H](OC(=O)/C=C/c2ccc(O)c(O)c2)[C@H](O)[C@H]1O`, for which the “outcome” value is “inactive [at 17.4 µM]”.

Consider `CC(C)c1c(O)ccc2c1CC[C@H]1C(C)(C)CCC[C@]21C`, for which the call was inactive.

Turning to `COc1c2c(c(C)c3c1C(=O)OC3)OC1(C)CC(O)C(C(C)(C)O)C(C)(CCC(=O)O)C1C2` (stereo not given), the “outcome” value is “inactive [at 17.4 µM]”.

`CC(C)C(C(=O)N1CCCC1C(=O)O)N(C)C(=O)C(O)Cc1ccccc1` (stereo not given) (H-[PhLac]-[NMeV]-Pro-OH; configuration not given here): the outcome was inactive.

Turning to `CC12CC(c3ccoc3)OC(=O)C1CCC1(C)C2CCC(O)C1(C)O` (stereo not given), the compound was classed as inactive.

Consider `COCC(=O)N1CCc2cc(-c3csc(NC(=O)c4cc(OC)cc(OC)c4)n3)ccc21`, for which the compound was called inactive.

As to `C=C[C@H]1C(O[C@@H]2O[C@H](CO)[C@@H](O)[C@H](O)[C@H]2O)OC=C2C(=O)N3CCc4c([nH]c5ccccc45)C3CC21` (stereo not given in full), the “outcome” value is “inactive [at 17.4 µM]”.

Consider `Cc1ccnn1-c1ccc(C(=O)N2CCN(S(=O)(=O)c3ccc(Cl)c(C(F)(F)F)c3)CC2)cc1`, for which the compound was classed as inactive.

Regarding `C=C1C(OC(C)=O)CCC2(C)CC3(O)OC(=O)C(C)=C3CC12` (stereo not given), the call was inactive.

`N#CC1C(=O)N=C(c2cc(Cl)ccc2O)C=C1c1cc(OCc2ccccc2)cc(OCc2ccccc2)c1` (stereo not given): the call was inactive.

Consider `CN(C)c1ccc(C2O[C@@H](c3ccccc3)C[C@H](c3ccccc3)O2)cc1` (stereo not given in full), for which the compound was classed as inactive.

With `C=C(C(=O)OC)[C@]12O[C@@](C)(CC[C@@]3(O)/C(=C\C)C(=O)O[C@]3(C)C[C@@H]1OC(=O)C(CO)CN1CCCC1C(=O)O)CC2=O` (stereo not given in full), the “outcome” value is “inactive [at 17.4 µM]”.

In the case of `CC(O)C/C=C/C=C/C(=O)OC1C=C2COC(=O)C2(O)C2(C)CCCC(C)(C)C12` (stereo not given), the compound was classed as inactive.

Turning to `COc1cc2c(cc1OC)CN(C(=O)[C@@H](NCc1ccncc1)C(C)(C)C)CC2`, the compound was called inactive.

Regarding `C[C@@H]1O[C@@H](O[C@H]2[C@H](O)[C@@H](O)[C@H](OC[C@H]3O[C@@H](OC(=O)[C@]45CCC(C)(C)C[C@H]4C4=CCC6[C@@]7(C)CC[C@H](O[C@@H]8OC[C@H](O)[C@H](O[C@@H]9O[C@H](CO)[C@@H](O)[C@H](O)[C@H]9O)[C@H]8O)[C@@](C)(CO)C7CC[C@@]6(C)[C@]4(C)CC5)[C@H](O)[C@@H](O)[C@@H]3O)O[C@@H]2CO)[C@H](O)[C@H](O)[C@H]1O` (stereo not given in full), the outcome is “inactive [at 9.27 µM]”.
